Assay results published in PubChem BioAssay AID624301 (The Scripps Research Institute Molecular Screening Center, 2012).
The source made the active and inactive calls.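 Rule for the calls: active = relative activity ratio in the reporter plus Dax-1 wells above 5 or under 0.1 at any tested dose; inactive = ratio stays between 0.1 and 5 at every dose.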

Experiment: DAX1 inhibitors in Gal4 CAT reporter cells – cell-based, CAT activity, absorbance, powder samples, DAX1 inhibitor project, dose response (AID 624301)
Conditions: HEK293 Gal4-DAX1 CAT reporter, ELISA absorbance, CAT reporter alone; at 100 µM (top of the series)

SMILES | relative activity ratio, higher = derepression
Cn1c(=O)n(C)c2cc(C(=O)Nc3ccc4c(c3)OCO4)ccc21 | 0.92 (active)
Cn1c(=O)n(C)c2cc(C(=O)Nc3ccc4c(c3)OCCO4)ccc21 | 0.59 (active)
